Results taken from PubChem BioAssay.

Biological target: Tumor necrosis factor receptor superfamily member 10B (Homo sapiens) (UniProt O14763)
Assay: viability loss of caspase-8 NB7 cells with TRAIL – with/without TRAIL, luminescence panel, confirmation (AID 651596)
Details: NB7 neuroblastoma + caspase-8, TRAIL sensitization, NB7 Caspase-8, with TRAIL, mean of runs, at 10 µM, stronger effect = higher value

Chain of Tumor necrosis factor receptor superfamily member 10B (Homo sapiens) (O14763 whole entry, looked up): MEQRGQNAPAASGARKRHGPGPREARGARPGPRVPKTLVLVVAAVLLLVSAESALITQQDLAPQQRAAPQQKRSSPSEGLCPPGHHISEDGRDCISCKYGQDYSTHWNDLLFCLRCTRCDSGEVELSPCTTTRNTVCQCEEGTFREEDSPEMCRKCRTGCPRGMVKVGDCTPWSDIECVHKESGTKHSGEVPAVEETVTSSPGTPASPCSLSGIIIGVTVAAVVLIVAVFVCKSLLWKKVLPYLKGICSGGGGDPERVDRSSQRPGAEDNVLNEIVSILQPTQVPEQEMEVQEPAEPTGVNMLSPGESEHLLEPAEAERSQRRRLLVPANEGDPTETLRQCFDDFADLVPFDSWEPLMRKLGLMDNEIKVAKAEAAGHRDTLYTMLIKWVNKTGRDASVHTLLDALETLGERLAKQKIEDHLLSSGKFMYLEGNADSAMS

SMILES | activity [%]
CC(C)(C)OC(=O)NCCCCCNC(=O)c1[nH]cnc1C(=O)Nc1cc(Br)ccc1F | 78.2
O=[N+]([O-])c1c(Nc2cccc(O)c2)cc(Cl)c2nonc12 | 97
CCC(COC)Oc1cc(NCc2ccccc2)c2ncn(C(C)C)c2c1 (stereo not drawn) | -8.03
CC(C)(C)C(=O)Nc1cccc(-c2nc3ccccc3c(=O)o2)c1 | 59.2
Cc1ccc(NC(=O)Cn2ncc(Cl)c(Cl)c2=O)cc1S(=O)(=O)N1CCCCC1 | 86.5
COc1ccc(-c2ccc(SC)nn2)cc1 | 88.9
CCc1ccc2nc(N(CCCN(C)C)C(=O)c3ccc(S(=O)(=O)N4CCc5ccccc5C4)cc3)sc2c1 | 68.4
COc1ccc2nc(Nc3nc(-c4cc5ccccc5oc4=O)cs3)sc2c1 | 50.4
C#Cc1ccc([C@@H]2C=C(C(=O)Nc3ccccc3)O[C@H](OCC)[C@H]2CCCO)cc1 | 90.8
COc1ccc2oc(C(=O)N3CCc4ccccc43)c(C)c2c1 | 82.7
O=C(N/N=C/c1cc(O)ccc1[N+](=O)[O-])c1ccc2c(c1)OCCO2 | 91
Nc1cnnc(N/N=C\c2ccccc2)c1Cl | 22.9
Cc1c(C(=O)Nc2cccc([N+](=O)[O-])c2)csc1-c1ccccc1 | 56.5
COc1ccccc1-c1cc2nc(-c3ccccc3)cc(N3CCN(C(=O)c4ccco4)CC3)n2n1 | 81.9
Cc1ccnc(NC(=O)c2sc3ccccc3c2Cl)c1 | 91.6
CN(C(=S)NC(=O)c1ccc(Cl)cc1)C1CCCCC1 | 40.6
Nc1ccc(-c2nc3ncccc3o2)c(Cl)c1 | 43.9
Cc1ccc(-c2nc3ccccc3[nH]2)s1 | 58.9
